# From PubChem
# Sampled rows, rich in hits. Any-hit rate of the full collection: about 9.4%.
# FLuc counter: qHTS profiling assay for firefly luciferase inhibitor/activator using purifed enzyme and Km concentrations of substrates (counterscreen for miR-21 project); Luciferin 4-monooxygenase (Photinus pyralis), P08659; 360,000 tested, 6.9% active; AID 588342, 2011; purified FLuc, Km substrates, luminescence inhibition; Potency, µM (titrated, usually from 57.5 µM), for inactives: top-dose activity change, negative = inhibition, actives largely listed as inhibitors;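 note: plate controls were vehicle for no effect and reference inhibitor for full effect; nearly all actives have a fitted effect of over 55% in size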
# Target sequence (P08659 whole entry, looked up): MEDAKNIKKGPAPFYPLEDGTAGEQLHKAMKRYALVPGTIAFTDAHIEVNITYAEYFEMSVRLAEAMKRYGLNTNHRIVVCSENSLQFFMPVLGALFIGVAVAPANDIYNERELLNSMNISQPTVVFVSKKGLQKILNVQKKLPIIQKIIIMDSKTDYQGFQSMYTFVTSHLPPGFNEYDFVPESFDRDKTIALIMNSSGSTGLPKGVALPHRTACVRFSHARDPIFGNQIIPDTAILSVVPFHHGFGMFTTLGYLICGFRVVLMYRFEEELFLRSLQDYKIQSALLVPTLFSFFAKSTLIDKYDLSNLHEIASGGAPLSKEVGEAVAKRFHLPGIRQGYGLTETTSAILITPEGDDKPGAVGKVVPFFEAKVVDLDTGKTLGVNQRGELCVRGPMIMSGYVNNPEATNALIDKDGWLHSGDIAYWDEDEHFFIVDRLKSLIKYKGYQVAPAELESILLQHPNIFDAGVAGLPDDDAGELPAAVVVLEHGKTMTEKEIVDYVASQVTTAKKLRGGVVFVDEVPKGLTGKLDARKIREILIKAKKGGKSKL
#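 Purified P. pyralis luciferase (10nM final) with 10uM D-luciferin and 10uM ATP (Km levels) in 50mM Tris acetate pH 7.5, 10mM Mg acetate, 0.01% Tween-20, 0.05% BSA; qHTS 6-point titration, ~60 µM downward; luminescence read.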
# NPC1 promoter act: qHTS Assay for NPC1 Promoter Activators | Huh7 NPC1 promoter luciferase reporter, 24 h | Potency, µM (highest dose often 9.22 µM), for inactives: at the highest dose activation, hits mostly activators | 320,000 tested, 2.4% active | AID 485313, 2010; note: % of control where 0% means no effect; nearly all actives have a fitted effect of over 60% in size
#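 Stable NPC1-promoter luciferase Huh7 line; cpd (DMSO) 24 h, 37 °C, 5% CO2; Amplite luciferase reagent 10 min RT; luminescence readout. qHTS format.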
# ELG1 repair inh: qHTS screen for small molecules that inhibit ELG1-dependent DNA repair in human embryonic kidney (HEK293T) cells expressing luciferase-tagged ELG1 | HEK293T ELG1-luciferase reporter, luminescence, 16 h; DNA damage induced by 5-fluorouridine | 330,000 tested, 2.3% active | Potency, µM (highest dose often 46.1 µM), inactives show top-dose activity change, negative = inhibition, actives largely listed as inhibitors; note: % is set by controls: 0 for no effect and ±100 for the full control effect; nearly all actives have a fitted effect of over 55% in size
#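 DMSO vehicle served as the neutral condition. Each well held 2,000 cells given 5-fluorouridine plus compound; after 16 hr at 37 °C/5% CO2, ONE-Glo was added and luciferase measured 30 min later.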
# ELG1 genotoxic: qHTS screen for small molecules that induce genotoxicity in human embryonic kidney (HEK293T) cells expressing luciferase-tagged ELG1; HEK293T ELG1-luciferase reporter, luminescence, 16 h; 330,000 tested, 1.3% active; Potency, µM (highest dose often 46 µM), inactives show at the top dose activity change, positive = activation, hits mostly activators; note: % of control where 0% means no effect; nearly all actives have a fitted effect of over 60% in size
#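 Reporter readout depends on ELG1 protein level, which increases with genetic stress. After 16 hr compound exposure at 37 °C, luciferase activity was quantified using ONE-Glo.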
# Rab9 promoter act: qHTS Assay for Rab9 Promoter Activators | Huh7 Rab9 promoter-luciferase reporter, luminescence, 24 h | Potency, µM (highest dose often 9.22 µM), inactives show at the highest dose activation, negative = inhibition, usual class: activators | 320,000 tested, 2.8% active | AID 485297, 2010; note: % of control where 0% means no effect; nearly all actives have a fitted effect of over 60% in size
#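 Stable Rab9-luc Huh7, 1500 cells/well, 2 h settle; cmpd in DMSO, 24 h, 37 °C/5% CO2; luciferase reagent 10 min RT; luminescence.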
# SMN2 splice up: qHTS Assay for Enhancers of SMN2 Splice Variant Expression | 210,000 tested, 2.8% active | AID 1458, 2008 | Potency, µM (top dose mostly 46.1 µM), inactives show at the highest dose activity change, positive = activation, hits mostly activators | HEK293 SMN2-luciferase splicing reporter, luminescence, 30-36 h; note: % of control where 0% means no effect; nearly all actives have a fitted effect of over 55% in size
#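 qHTS luciferase splicing reporter: luminescence rises when SMN2 exon 7 is included in transfected HEK293 cells. Compound exposure lasted 30-36 h at 37C, with 4.5 mM final sodium butyrate as control, followed by a ONE-Glo read.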
# Active calls of the source: *; ? = inconclusive; . = not tested or not shown; [ ] = remark or other dose. Calls come from the whole dose curve; as a rule, active = well fitted curve in the direction sought with a large enough effect; inconclusive = small, poorly fitted or top-dose-only effect, or another doubt; inactive = no such curve, though single readings can be large; an effect the other way counts as inactive or inconclusive. Potency is the fitted concentration of half-maximal effect.
SMILES,FLuc counter,NPC1 promoter act,ELG1 repair inh,ELG1 genotoxic,Rab9 promoter act,SMN2 splice up
CC1=CC(=O)N(c2ccn(C)n2)C1=O,-1.1%,-3.2%,?,2.4%,-3.0%,.
Cc1ccc2c(c1)c(=O)c1ccccc1n2CCCC(=O)Nc1cc(Cl)ccc1C,2.7%,.,.,.,.,15.8%
COc1ccc(-c2cc(C(=O)Nc3ccc(O)cc3)c3ccccc3n2)cc1OC,5.36µM*,10.9%,?,-0.4%,28.7%,.
O=C(N[C@@H]1C/C=C\C[C@@H](CC(=O)N(CCO)Cc2ccccc2)C(=O)NC[C@H](c2ccccc2)OC1=O)OCC1c2ccccc2-c2ccccc21,.,.,14.6µM*,-1.3%,.,.
Cc1ccc(N2C(S)=C(C#N)C(=O)NC2c2cccs2)cc1 (configuration not stated),-15.8%,-0.3%,18.9%,-1.2%,0.5%,4.47µM*
COc1ccc(-c2csc(C)n2)cc1OC,?,2.3%,?,14.4%,8.4%,-13.2%
O=C(NCCc1ccc(F)cc1)c1ccc2c(=O)n3c(nc2c1)CCC3,?,29.2%,?,14.7%,3.55µM*,.
S=C(NCCc1ccccc1)N/N=C/C1CCCCC1,?,19.5%,27.7%,6.2%,14.6%,11.8%
O=S(=O)(NCC(c1ccco1)N1CCN(c2ccccc2F)CC1)c1ccc2c(c1)OCCO2 (configuration not stated),-0.2%,12.7%,16.4µM*,-1.6%,-6.9%,-31.9%
COc1ccc(-n2nc(C(=O)NCC(=O)N3CCN(c4ccccn4)CC3)c3ccccc3c2=O)cc1OC,4.78µM*,-4.3%,-28.7%,-4.2%,18.5%,-1.0%
Cc1ccc(-c2cc3c(N=O)c4ccccc4c-3n[nH]2)cc1,0.0953µM*,2.1%,?,?,?,-89.8%
COc1ccc(/C=C/C(=O)OCC(=O)N2CCCCCC2)c(OC)c1,?,-1.7%,1.8%,1.0%,-1.9%,.
O=C(Nc1ccc2[nH]ncc2c1)c1ccccc1Br,16.9µM*,3.16µM*,?,8.4%,?,.
O=C(CSc1ccc2c(c1)OCCO2)Nc1ccc2c(c1)OCO2,?,-1.3%,?,-0.4%,0.1%,-7.4%
O=C1OCCN/C1=C\C(=O)c1ccc(Cl)cc1,23.9µM*,-2.0%,-9.3%,-6.1%,-7.1%,.
S=C(NCCc1ccccc1)NC1CCC(NC(=S)NCCc2ccccc2)CC1 (configuration not stated),-1.0%,-2.5%,-12.1%,12.4%,-3.2%,23.2%
COc1ccccc1N=c1oc2cc(O)ccc2cc1C(=O)NCC1CCCO1 (configuration not stated),-6.7%,-4.3%,6.51µM*,-0.3%,-5.3%,-0.9%
O=C(O)c1c2c(nc3ccccc13)/C(=C/c1ccc(O)cc1)CC2,0.536µM*,?,?,-3.9%,?,-53.1%
COc1ccccc1CNC(=O)CCc1c(C)nc2cc(-c3ccc(Cl)cc3)nn2c1C,6.1%,.,.,.,.,15.9%
Cc1ccc(NC(=O)Nc2ccc3c(c2)OCO3)nc1,6.75µM*,3.16µM*,?,?,2.51µM*,12.6µM*
CN(C)c1ccc(N=Cc2nc(-c3ccccc3)oc2O)cc1,?,?,?,10.3%,28.7%,-2.6%
COc1ccc(C(=O)CSc2nc(-c3ccccn3)nc(C)c2Cl)cc1,-13.1%,2.8%,16.4µM*,-12.3%,-2.7%,.
CCOc1ccc(NC(=O)c2ccc(-c3csc(C)n3)cc2)cc1,-2.5%,0.5%,?,-11.8%,-4.9%,.
CC1(C)CC(=O)C(C(c2cccc(O)c2O)C2C(=O)CC(C)(C)CC2=O)C(=O)C1,.,.,.,.,.,0.1%[9.22 µM]
COc1cc(OC)cc(C(=O)N/N=C/c2ccc(OC)c(COc3ccc(F)cc3)c2)c1,7.7%,-23.7%,-14.2%,-3.8%,-9.7%,-16.4%
SMILES,FLuc counter,NPC1 promoter act,ELG1 repair inh,ELG1 genotoxic,Rab9 promoter act,SMN2 splice up
COC(=O)c1cc(-c2ccc(OC)cc2)nc2nc(SC)[nH]c(=O)c12,5.36µM*,-5.0%,10.0%,0.5%,-0.9%,.
CC12CCC(=O)N1C(C(=O)NCCN1C(=O)S/C(=C\c3ccc(OC(F)F)cc3)C1=O)CS2 (configuration not stated),0.5%,2.3%,?,-12.2%,-2.2%,.
COc1ccc(N/C=C\C(=O)c2ccc3c(c2)OCO3)cc1OC,1.69µM*,27.2%,?,?,25.4%,20.6%
Cc1ccc(CSc2ncnc3c2cnn3-c2ccc(C)cc2)cc1,-9.6%,?,?,13.6%,?,?
Clc1ccc(CCNc2nc3ccccc3s2)cc1,?,-0.6%,?,3.0%,3.1%,-2.1%
COc1ccc(C(=O)Oc2ccc(/C=N/Nc3ccc(Cl)c(C(=O)O)c3)cc2OC)cc1,?,?,?,9.7%,?,.
COc1ccc2[nH]c3c(=O)n(Cc4ccc(C(=O)N5CCC(C(N)=O)CC5)cc4)c(=S)[nH]c3c2c1,21.3µM*,1.3%,8.2µM*,0.3%,6.1%,3.6%
CCOC(=O)c1sc(NC(=O)c2cccnc2)c(C#N)c1C,12µM*,14.5%,18.4µM*,1.2%,13.1%,-17.8%
C[N+](C)(C)c1nc(N)nc2c1ncn2[C@H]1O[C@@H](CO)[C@@H](O)[C@H]1O,.,.,.,.,.,-11.4%[9.22 µM]
CCCC(=O)Nc1nc2ccc(C(=O)OCC)cc2s1,?,0.631µM*,?,10.3µM*,?,17.8µM*
Cc1ccc2nc(-c3cccs3)c(Nc3ccc4c(c3)OCCO4)n2c1,?,.,.,.,.,-0.5%
Cc1ccc(Nc2ccc(C(=O)O)cc2N)cc1,5.36µM*,?,?,?,25.6%[1.84 µM],?
Cc1ccc(C(=O)NCC(=O)OCc2c(F)cccc2Cl)cc1,12µM*,1.5%,?,13.3%,-0.3%,.
O=C(CSc1nnc(-c2ccccc2F)o1)N1CCc2ccccc21,1.0%,.,.,.,.,1.8%
COc1ccc(C(=O)Nc2nnc(SCC(=O)NC3CCCC3)s2)c(OC)c1,0.536µM*,0.1µM*,?,2.91µM*,0.1µM*,.
O=C(OCC(=O)N1CCC(Cc2ccccc2)CC1)c1ccccc1,12µM*,-14.1%,17.2%,6.0%,?,-5.7%
O=C(C[C@@H]1C/C=C\C[C@H](NC(=O)OCC2c3ccccc3-c3ccccc32)C(=O)OC[C@H]2CCCN2C1=O)N[C@@H](CO)Cc1ccccc1,.,.,14.6µM*,-7.7%,.,.
COc1ccc(-n2nc(C(=O)NCC(=O)NCCCN3CCOCC3)c3ccccc3c2=O)cc1OC,-3.0%,0.2%,6.6%,-0.4%,-3.5%,.
CC(=O)Oc1cccc(/C=c2\sc3nc(-c4ccco4)nn3c2=O)c1,-10.8%,-2.4%,?,?,-0.2%,25.8%
